This is a sample that favours compounds with a hit; in the whole collection about 12% have one here.
PLK1 PBD inh: PLK1 (human) polo-box domain binding inhibition. P53350. Plk1 PBD binding of FITC phosphopeptide, fluorescence polarization. Potency, µM, hits mostly inhibitors. hit rate 2.8% among 360,000. AID 720504; note: series mostly up to about 57 µM; nearly all actives have a fitted effect of over 65% in size
RORg inh: inhibitors of mouse ROR gamma transcriptional activity. Drosophila S2 Gal4-RORgamma UAS-luciferase reporter, 20 h. Potency, µM (series often up to 53.6 µM), actives largely listed as inhibitors. hit rate 5.4% among 310,000; note: nearly all actives have a fitted effect of over 60% in size
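Luminescence from a UAS-regulated Photinus luciferase reporter in stably transfected Drosophila Schneider cells is measured; decreased signal marks ROR gamma inhibition. Fusion expression is induced by 700 uM copper sulfate for 20 hr.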
ALDH1A1 block: ALDH1A1 (human) enzyme inhibition; hit rate 7.3% among 220,000; Purified ALDH1A1, NADH fluorescence, propionaldehyde substrate; Potency, µM (series often up to 75.3 µM), actives largely listed as inhibitors; active = well fitted inhibition curve with a large enough effect, not every such curve was filed as active; inconclusive = small, poorly fitted or top-dose-only effect, or another doubt; inactive = no such curve, though single readings can be large or run the other way
Target sequence (P00352 whole entry, looked up): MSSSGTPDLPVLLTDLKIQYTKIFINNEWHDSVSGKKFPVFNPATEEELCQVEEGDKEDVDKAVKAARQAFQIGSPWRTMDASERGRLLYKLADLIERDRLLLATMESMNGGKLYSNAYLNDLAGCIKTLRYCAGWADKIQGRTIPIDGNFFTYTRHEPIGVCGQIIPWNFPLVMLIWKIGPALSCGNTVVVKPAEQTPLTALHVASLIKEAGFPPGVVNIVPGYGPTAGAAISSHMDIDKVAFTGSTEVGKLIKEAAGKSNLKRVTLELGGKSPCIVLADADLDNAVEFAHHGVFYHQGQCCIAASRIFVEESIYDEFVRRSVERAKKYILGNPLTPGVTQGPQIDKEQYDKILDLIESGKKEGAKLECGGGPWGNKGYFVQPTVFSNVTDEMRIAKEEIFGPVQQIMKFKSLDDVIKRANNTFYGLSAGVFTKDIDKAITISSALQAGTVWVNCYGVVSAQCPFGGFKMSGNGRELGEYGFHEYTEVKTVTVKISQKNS
VP16 counter: Gal4-VP16 reporter inhibition counter-screen; Drosophila S2 Gal4-VP16 UAS-luciferase, luminescence, 20 h; hit rate 3.5% among 310,000; Potency, µM (highest dose often 53.6 µM), hits mostly inhibitors;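 note: Gal4-VP16 expression switched on by copper sulfate through the metallothionein promoter; nearly all actives have a fitted effect of over 50% in size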
Sfp inh: blocks B. subtilis Sfp PPTase activity; Potency, µM, most hits filed as inhibitors; AID 1490; hit rate 3.5% among 310,000; Q9F4F7; Biochemical Sfp PPTase activity, qHTS;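 note: the enzyme is Sfp with the accession as filed and its product quenches rhodamine fluorescence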
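Buffer: 50 mM Hepes-Na pH 7.6, 10 mM MgCl2, 0.01% Nonidet P-40, 0.01% BSA. Enzyme 15 nM, pre-exposed to compound 15 min; substrates then added and fluorescence change tracked over 30 min.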
Each line names hits and unclear results; the compound was inactive in the other large screens. Unless noted, calls come from the whole dose curve; as a rule, active = well fitted curve in the direction sought with a large enough effect; inconclusive = small, poorly fitted or top-dose-only effect, or another doubt; inactive = no such curve, though single readings can be large; an effect the other way counts as inactive or inconclusive.

O=C(CSc1nc2c(c(=O)n1-c1ccc(Br)cc1)SCC2)NCc1ccco1	none
NC(C(=O)O)C(CC(=O)O)c1ccc(Cl)cc1 (stereo unspecified)	Sfp inh 50.1µM (no result: PLK1 PBD inh, RORg inh, VP16 counter)
C/C(=N\NC(=O)CSc1nc2ccccc2s1)c1ccco1	ALDH1A1 block 2.8µM
O=C(c1ccco1)N1CCN(C(=O)c2ccco2)CC1	none (no result: RORg inh, ALDH1A1 block, VP16 counter, Sfp inh)
Cc1ccccc1NC(=O)NC1(C(=O)N2CCN(C)CC2)CCCCC1	none (no result: ALDH1A1 block)
Cn1c(Nc2ccc(F)cc2)nc2ccccc21	none (no result: ALDH1A1 block)
CCCN(Cc1ccccc1)C(=S)Nc1ccc(C(C)=O)cc1	RORg inh 4.5µM, ALDH1A1 block inconclusive, VP16 counter 10µM
CCOC(=O)C1=CCC(c2cccc(C)c2)N(S(=O)(=O)c2ccc(C)cc2)C1 (stereo unspecified)	none (no result: RORg inh, ALDH1A1 block, VP16 counter, Sfp inh)
CCC(=O)Oc1ccc(NC(=O)c2ccc(S(=O)(=O)N3CCCC3)cc2)cc1	none (no result: RORg inh, ALDH1A1 block, VP16 counter, Sfp inh)
Cc1ccc(NC(=O)CNC(=O)N2CC(=O)Nc3ccccc32)cc1F	PLK1 PBD inh 7.5µM (no result: ALDH1A1 block)
COc1ccc2c3c(cccc13)OC2=O	none (no result: ALDH1A1 block)
O=C(CSc1nc2nn(-c3ccccc3)c(=O)c-2c2n1CCCCC2)c1ccc(O)c(O)c1	none (no result: RORg inh, ALDH1A1 block, VP16 counter, Sfp inh)
C=CCc1cc(/C=C2/NC(=O)N(CC)C2=O)cc(OCC)c1OCc1ccc(C(=O)O)cc1	ALDH1A1 block 3.2µM
COC(=O)c1cccc(NC(=O)/C=C/c2cccc([N+](=O)[O-])c2)c1	VP16 counter inconclusive
CC1(C)C2CC=C(/C=N/NC(=S)Nc3cccnc3)C1C2 (stereo unspecified)	RORg inh 0.5µM, VP16 counter 1.3µM
Cc1ccc(-c2cc(C(=O)N/N=C/c3c(C)nn(-c4ccccc4)c3C)[nH]n2)cc1	RORg inh inconclusive (no result: PLK1 PBD inh)
CCCC(=O)O[C@]1(C(=O)CO)CCC2[C@@H]3CCC4=CC(=O)CC[C@]4(C)C3C(O)C[C@]21C (stereo partly specified)	none (no result: PLK1 PBD inh)
O=C(O)c1ccc(S(=O)(=O)N[C@H](Cc2ccc(O)cc2)C(=O)O)cc1	none (no result: PLK1 PBD inh, ALDH1A1 block)
Cn1c(CSc2nc3ccccc3s2)n[nH]c1=S	PLK1 PBD inh 29.9µM, RORg inh inconclusive, ALDH1A1 block inconclusive
CCCCN(C(=O)c1ccccc1Cl)C(CC(C)C)c1nc2ccccc2[nH]1 (stereo unspecified)	none (no result: RORg inh, ALDH1A1 block, VP16 counter, Sfp inh)
O=c1c2ccccc2nnn1CSc1nc2ccccc2c(=O)n1Cc1ccco1	RORg inh 2.5µM, ALDH1A1 block inconclusive, VP16 counter inconclusive
CC(CN1CCOCC1)OC(=O)c1ccccc1 (stereo unspecified)	none
COc1ccc(-c2nc3ccc(Cl)cn3c2CC(C)(C)C)cc1OC	none (no result: RORg inh, ALDH1A1 block, VP16 counter, Sfp inh)
O=C(Nc1ccn(Cc2c(F)c(F)cc(F)c2F)n1)c1cccc(Cn2cc([N+](=O)[O-])cn2)c1	Sfp inh 31.6µM
Cc1ccccc1C(=O)NNC(=S)NC(=O)c1ccc(Cl)cc1Cl	RORg inh inconclusive
Cc1nc(NC(=O)c2cc3ccccc3o2)sc1C	RORg inh 10µM, VP16 counter inconclusive (no result: ALDH1A1 block)
Cn1c(SCC(=O)NC2CC2)nnc1-c1cccs1	RORg inh inconclusive, VP16 counter 17.8µM (no result: ALDH1A1 block)
CN1CCN(c2ncc3nc(-c4ccc(Cl)cc4)c(=O)n(Cc4cccs4)c3n2)CC1	none (no result: PLK1 PBD inh)
CCOc1ccc2nc(SCC(=O)N3CCCCCC3)c(C#N)cc2c1	ALDH1A1 block inconclusive
COc1ccc(CN(C(=O)c2ccc(-c3ccccc3)[nH]2)C(C(=O)NCC2CCCO2)c2ccc(C)o2)cc1 (stereo unspecified)	ALDH1A1 block 10µM
CC(=O)c1sc(Nc2cccc3ccccc23)nc1C	none (no result: RORg inh, ALDH1A1 block, VP16 counter, Sfp inh)
CN(C)CCCN(C(=O)c1ccc(S(=O)(=O)N2CCc3ccccc3C2)cc1)c1nc2c(F)cccc2s1	RORg inh 4.5µM (no result: ALDH1A1 block)
O=C(CN1CCCc2ccccc21)N/N=C/c1ccc(O)cc1O	RORg inh inconclusive, VP16 counter 22µM
O=S(=O)(NCc1cccs1)c1ccc(Br)cc1	RORg inh inconclusive (no result: ALDH1A1 block)
COc1ccccc1CN1C(=O)[C@@H]2C(CCC(N)=O)NC3(C(=O)Nc4c3ccc(Cl)c4C)[C@@H]2C1=O (stereo partly specified)	ALDH1A1 block 0.22µM
Oc1ccc(O)c(Cc2nc3ccccc3s2)c1	RORg inh 7.08µM, ALDH1A1 block 20µM, VP16 counter 25.1µM, Sfp inh 50.1µM
CCCC[C@@H]1CNC(=S)N1CCCC	RORg inh 2.82µM, VP16 counter 7.94µM
CCCn1c(SCC(=O)NC2CCCC2)nnc1-c1cccnc1	none (no result: ALDH1A1 block)
CCN1C(=O)[C@H]2[C@H]3CN=C(SC)N3[C@@](C)(C(=O)OC)[C@H]2C1=O	none (no result: RORg inh, ALDH1A1 block, VP16 counter, Sfp inh)
CCc1ccc(OCCn2cccn2)cc1	none
CCCCOc1ccc(/C=C/C2=CC(C)(C)NC(=S)N2)cc1OCC	RORg inh 0.79µM, ALDH1A1 block inconclusive, VP16 counter 1.8µM
Nc1ccc2oc3ccccc3c2c1	ALDH1A1 block inconclusive
COc1ccc(C2C(C#N)=C(N)Oc3c2c(-c2ccccc2)nn3-c2ccccc2)c(OC)c1OC (stereo unspecified)	RORg inh inconclusive, ALDH1A1 block inconclusive
Cc1cc(-c2ccc(N=Nc3c(S(=O)(=O)O)cc4cc(S(=O)(=O)O)cc(N)c4c3O)c(C)c2)ccc1N=Nc1c(S(=O)(=O)O)cc2cc(S(=O)(=O)O)cc(N)c2c1O	RORg inh 14µM, VP16 counter 13µM, Sfp inh 11µM (no result: PLK1 PBD inh, ALDH1A1 block)
COc1ccc(C2=NCC(CSc3nnc(-c4ccc5c(c4)OCO5)o3)S2)cc1 (stereo unspecified)	RORg inh inconclusive
COc1ccc(NC(=S)N(CCN2CCCCC2)Cc2ccco2)cc1	RORg inh inconclusive, ALDH1A1 block inconclusive
O=C1Nc2ccccc2C12OCC(COc1ccc(Cl)cc1)O2 (stereo unspecified)	PLK1 PBD inh 27µM
OC[C@@H]1CN(Cc2cccnc2)C[C@H](n2cnc3c(NC4CCCC4)ncnc32)O1	none (no result: RORg inh, ALDH1A1 block, VP16 counter, Sfp inh)
CC(C)(C)NC(=O)CON=C1c2ccccc2-c2ccccc21	none
COc1ccccc1N(O)C1CC(=O)N(c2ccc(F)cc2)C1=O (stereo unspecified)	PLK1 PBD inh 5.32µM, ALDH1A1 block 1.26µM, Sfp inh inconclusive
O=C(Nc1cccnc1)c1ccc(Oc2ccccc2)cc1	RORg inh inconclusive, VP16 counter inconclusive
O=C(N/C(=C/c1ccco1)C(=O)N1CCc2ccccc21)c1ccco1	Sfp inh 39.8µM (no result: ALDH1A1 block)
CC(=O)N1c2ccccc2C2CCCC[C@H]21 (stereo partly specified)	none (no result: RORg inh, ALDH1A1 block, VP16 counter, Sfp inh)
Cc1cc(-c2n[nH]c(=S)n2/N=C/C(Cl)=C/c2ccccc2)n[nH]1	PLK1 PBD inh inconclusive, RORg inh 8.9µM, ALDH1A1 block inconclusive, VP16 counter inconclusive, Sfp inh 50µM
COc1cc(NS(=O)(=O)c2ccc(NC(=S)NC(=O)c3sc4ccccc4c3Cl)cc2)ncn1	PLK1 PBD inh 15µM, ALDH1A1 block 22µM, VP16 counter inconclusive
O=c1[nH]c(-c2ccccn2)nc2ccccc12	RORg inh 4µM, ALDH1A1 block inconclusive, VP16 counter 7.1µM, Sfp inh 79µM
O=S(=O)(NCc1ccccn1)C(F)(F)F	RORg inh 1.41µM, VP16 counter inconclusive (no result: ALDH1A1 block)
CC1(C(=O)NS(=O)(=O)c2ccc(Cl)s2)CCN1C(=O)C1CCCCC1 (stereo unspecified)	none (no result: RORg inh, ALDH1A1 block, VP16 counter, Sfp inh)
